From PubChem BioAssay
HSP90 inh – HSP90 inhibitors, primary screen, cell lysate, luminescence. Heat shock protein HSP 90 (rabbit reticulocyte lysate; luciferase refolding). Rabbit reticulocyte lysate, luciferase refolding luminescence, 3 h. inhibition, % at 5.6 µM. 290,000 compounds, 0.91% hits. AID 1789, 2009;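 active = inhibition above the screen-wide mean plus 3 SD, computed separately per campaign, cut at about 16% in these data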;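 also: inhibitors lower the luminescence because luciferase stays unfolded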
HSF1 activator – HSF-1 activators, primary screen, NIH3T3-HGL cells, MG132 stress, luminescence, single point; activation, % at 9 µM; 300,000 compounds, 1.7% hits; NIH3T3-HGL HSF-1 luciferase reporter, 8 h; 100% = twice DMSO control signal;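 active = mean replicate activation of at least 50% with a set share of replicates each reaching 50%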
TWEAK Fn14 block – inhibitors of TWEAK-Fn14 signaling, primary screen, luciferase reporter cells, uHTS | TWEAK-stimulated Fn14 reporter cells, luciferase luminescence, 8 h | inhibition, % at 10 µM | 360,000 compounds, 2% hits; in the data active = inhibition above about 50%
HSF1 inh – HSF1 inhibitors in luciferase reporter cells, primary screen, cell-based, NIH3T3, luminescence; 300,000 compounds, 0.77% hits; activity change, negative = inhibition, % at 7.5 µM (by protocol); NIH3T3-HGL HSE-luciferase, MG132-induced, luminescence 8 h; stronger effect = lower value; AID 2098, 2009;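 active = more than half of replicate wells show activity change below -50%, luminescence cut by over half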;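 also: luciferase reports HSF-1 transcriptional activity via heat shock element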
TROY signal inh – inhibitors of TROY-driven NF-kB signaling, primary screen, Q293 LMP1-TROYcd cells, NF-kB luciferase, uHTS. Q293 LMP1-TROYcd NF-kB luciferase reporter, 4 h. inhibition, % at 10 µM. 360,000 compounds, 0.98% hits. AID 1347056, 2019;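 active = compounds whose plate-normalised and pattern-corrected inhibition of the luciferase reporter signal at the single screening dose is 50% or more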
LMP1 NFkB inh – EBV LMP1-driven NF-kappaB luciferase reporter inhibitors, primary screen, cell-based, luminescence, single point; inhibition, % at 12.5 µM; LMP1-induced NF-kappaB luciferase reporter cells; 350,000 compounds, 0.69% hits; in the data active = inhibition above about 41%
Each line names hits and unclear results; the compound was inactive in the other large screens. Most compounds without a hit are left out; they make up all but 4.7% or so of the library.

O=C(NC(c1ccc(-c2ccccc2)cc1)c1cnccn1)C1CCN(CCCOc2ccccc2)CC1 (stereo not given)	none (no result: HSP90 inh, HSF1 activator, HSF1 inh, LMP1 NFkB inh)
NC(=O)c1ccc[n+](CC(=O)OCCC23CC4CC(CC(C4)C2)C3)c1	HSF1 inh -70
O=C(OCC(=O)c1ccc[nH]1)c1ccc(S(=O)(=O)C(F)F)cc1	none (no result: HSP90 inh, HSF1 activator, HSF1 inh)
Cc1ccc(/C=N/NC(=O)c2nnn(-c3nonc3N)c2CN(C)C2CCCCC2)cc1	HSF1 inh -92
Cc1ccc(C(=O)c2coc3ccc(O)cc23)cc1	TWEAK Fn14 block 56
COc1ccc(S(=O)(=O)NCC(c2cccnc2)N2CCN(c3ccccc3)CC2)cc1C (stereo not given)	none
CC(=C\c1ccccc1)/C=C1/SC(=S)N(CCC(=O)O)C1=O	TWEAK Fn14 block 55
Cc1ccc(C)c(N2CCN(C(=O)c3ccc(CS(=O)(=O)c4ccccc4C)o3)CC2)c1	TWEAK Fn14 block 55
COC(=O)[C@]12CCCCC=C1N(Cc1ccco1)C(=O)[C@H](CC(=O)NCc1cccs1)C2	none (no result: HSP90 inh, HSF1 activator, HSF1 inh, LMP1 NFkB inh)
CCOC(=O)c1c(-c2ccc(C)cc2)cn2ccccc12	HSF1 activator 78
COc1ccccc1OCc1ccc(C(=O)c2ccccc2)cc1	LMP1 NFkB inh 63
COc1cc2ccccc2cc1C(=O)O	none
COc1ccc(C(=O)Nc2nccs2)cc1[N+](=O)[O-]	none (no result: HSF1 activator, HSF1 inh)
CSCCNC(=O)C1(C)CCN1C(=O)c1ccc(C(C)(C)C)cc1 (stereo not given)	none (no result: HSP90 inh, HSF1 activator, HSF1 inh, LMP1 NFkB inh)
COc1ccc(S(=O)(=O)N2CCOCC2)cc1NC(=O)C1CCCCN1S(=O)(=O)c1ccccc1 (stereo not given)	none (no result: HSP90 inh, HSF1 activator, HSF1 inh)
Cc1sc2ncnc(N3CCC(C(=O)Nc4ccc(Br)cc4Br)CC3)c2c1C	TROY signal inh 56 (no result: HSP90 inh)
O=C(/C=C/c1ccccc1)NC(=S)Nc1ccccc1O	HSF1 activator 59
O=C1NC[C@H](CCCCN2C[C@H](Cc3ccc(O)cc3)N(CCC3CCCCC3)C(=O)C2=O)N(CCC2CCCCC2)C1=O	none (no result: HSP90 inh, HSF1 activator, HSF1 inh, LMP1 NFkB inh)
Cn1c(/C=C/c2ccc(Cl)cc2Cl)c([N+](=O)[O-])c(=O)n(C)c1=O	TWEAK Fn14 block 73
O=C(c1cccc(NS(=O)(=O)c2ccccc2)c1)N1CCCC1	none
COc1ccccc1NC(=S)N(CCCN(C)C)Cc1cc2cc3c(cc2[nH]c1=O)OCO3	none
COc1ccc(-n2nc(C(=O)N3CCCCC3)c(C)c(C#N)c2=O)cc1	none
CCNC(=O)N(C)c1c(CC)nc2ccc(C(=O)N3CCN(S(=O)(=O)CC)CC3)cn12	none (no result: HSP90 inh, HSF1 activator, HSF1 inh, LMP1 NFkB inh)
CCOC(=O)c1c(NC(=O)CSc2nc3ccccc3s2)sc(C)c1C	none
Cc1cccc(CN2CCN([C@@H]3CS(=O)(=O)N[C@H]3COCc3ccccc3)CC2)c1	none (no result: HSP90 inh, HSF1 activator, HSF1 inh, LMP1 NFkB inh)
CC1(C(=O)NS(=O)(=O)c2cccc(C#N)c2)CCN1C(=O)Cc1ccc(Cl)cc1Cl (stereo not given)	none (no result: HSP90 inh, HSF1 activator, HSF1 inh, LMP1 NFkB inh)
O=C(NC(=S)Nc1ccccc1C(F)(F)F)c1ccccc1F	HSF1 activator 76
CC1=C(C(=O)N(C(C)C)C(C)C)CC(CC(=O)NCCCCc2ccccc2)C(=O)N1CCCN1CCCC1=O (stereo not given)	none (no result: HSP90 inh, HSF1 activator, HSF1 inh, LMP1 NFkB inh)
Cc1ccsc1CNC(=O)C1(C)CCN1C(C)C (stereo not given)	none (no result: HSP90 inh, HSF1 activator, HSF1 inh, LMP1 NFkB inh)
CCOc1ccc(C(CN2CCOCC2)C(C)=O)cc1OC (stereo not given)	none (no result: HSP90 inh, HSF1 activator, HSF1 inh, LMP1 NFkB inh)
COc1ccc(OC)c(C(=O)c2coc3ccc(OC(C)=O)cc23)c1	none
COc1cc(/C=N/NC(=O)CC2(C)OCCCO2)ccc1OCc1ccc(Cl)cc1Cl	HSF1 activator 68
CC1=NN(C(N)=S)C(C)(C)C1	HSF1 inh -55
Cc1ccc(-n2cnc3sc(C)c(C)c3c2=O)cc1	HSF1 activator 59
CC1(C(=O)NCc2cccs2)Cc2c(-c3ccc(C(N)=O)cc3)ccnc2O1 (stereo not given)	none (no result: HSP90 inh, HSF1 activator, HSF1 inh, LMP1 NFkB inh)
O=C(NC1CC1)C1=C[C@@H](c2ccc(Br)cc2)C[C@@H](OCCCCO)O1	TROY signal inh 51
Cc1cc(C(=O)COC(=O)c2cc(Cl)ccc2N)c(C)n1Cc1ccco1	none
OC[C@@H]1CN(Cc2ccncc2)C[C@H](n2cnc3c(NCc4ccco4)ncnc32)O1	none (no result: HSP90 inh, HSF1 activator, HSF1 inh, LMP1 NFkB inh)
Cc1ccc2c(c1C)-c1c(ccc(C)c1C)C(=O)C2=O	TWEAK Fn14 block 86, TROY signal inh 61 (no result: HSP90 inh, HSF1 activator, HSF1 inh)
COCCCNC(=O)Cn1cnc2sc(C)c(S(=O)(=O)N3CCN(c4ccccc4OC)CC3)c2c1=O	HSF1 inh -71.9
O=C1NC(Cc2ccc(O)cc2)c2nc3ccc(F)cc3c(=O)n2-c2cc3ccccc3cc21 (stereo not given)	none (no result: HSP90 inh, HSF1 activator, HSF1 inh)
Cc1cc(C)cc(OCC(=O)Nc2cccc(-c3nnc(-c4ccco4)o3)c2)c1	TWEAK Fn14 block 68, TROY signal inh 57
CCOC(=O)Cn1nnnc1C(C(C)C)N(Cc1cc2c(C)cc(C)cc2[nH]c1=O)C1CCCC1 (stereo not given)	HSF1 activator 123
CN1CCN(c2ccc(CNC(=O)C3(C)Cc4c(-c5ccc6c(c5)OCO6)ccnc4O3)cc2)CC1 (stereo not given)	none (no result: HSP90 inh, HSF1 activator, HSF1 inh, LMP1 NFkB inh)
Cc1ccc2[nH]c(=O)c(CN(C(=O)c3cccc([N+](=O)[O-])c3)C(C)C)cc2c1	HSF1 inh -57
O=C(O)c1cc(C(=O)O)cc(N2C(=O)CSC2=S)c1	none
CC(=O)OCCCNc1cc(Sc2nc3ccccc3s2)c2nonc2c1[N+](=O)[O-]	HSF1 inh -79
O=C(c1ccco1)N(CCC(c1ccccc1)c1ccco1)Cc1ccco1 (stereo not given)	none
CCOc1ccc(C(=O)N2CCCC(c3nc(-c4cccs4)no3)C2)cc1 (stereo not given)	TWEAK Fn14 block 63, TROY signal inh 64
Cc1c(C(=O)O)nn(-c2cccc(C(F)(F)F)c2)c(=O)c1C#N	none
CC1(C(=O)Nc2cnc3ccccc3c2)CCN1C(=O)c1ccccc1CCc1ccccc1 (stereo not given)	none (no result: HSP90 inh, HSF1 activator, HSF1 inh, LMP1 NFkB inh)
O=C1NC[C@@H](CCCCN2CCN(CCc3ccccc3)C(=O)C2=O)N(CC2CCCCC2)C1=O	none (no result: HSP90 inh, HSF1 activator, HSF1 inh, LMP1 NFkB inh)
NC(=O)c1ccsc1NC(=O)COc1ccccc1	HSF1 activator 69
Cc1c(C(c2cc3c(cc2Br)OCO3)c2c(C)n(C)n(-c3ccccc3)c2=O)c(=O)n(-c2ccccc2)n1C	TWEAK Fn14 block 64
CC(=O)Nc1ccc(S(=O)(=O)Nc2nnc(CC(C)(C)C)s2)cc1	none
CCCc1cc2c(=O)c(-c3ccc4c(c3)OCCO4)coc2cc1OC(=O)c1ccco1	HSF1 activator 64
O=[N+]([O-])c1cccc(S(=O)(=O)Nc2nc3ccccc3nc2Nc2cccc(S(=O)(=O)N3CCCCC3)c2)c1	TWEAK Fn14 block 86, TROY signal inh 71
CCN1CCN(Cc2ccc(NC(=O)c3cc(NC(=O)c4nccnc4N)cc(OC)c3)cc2C(F)(F)F)CC1	none (no result: HSP90 inh)
CC(=O)Nc1cc(C(=O)N(C)Cc2ccco2)ccc1Sc1ccc(C)cc1	HSF1 inh -81
